In PubChem BioAssay (NCI):
About 79,000 compounds went through this panel and 15% of them were active in at least one assay; those are over-represented in the sample as a whole. No stated cut-off is given here; in the data, active means growth inhibition above about 70%; inactive means the rest.

Columns and labels:
[1] = NCI Yeast Anticancer Drug Screen. Data for the rad50 strain (AID 155);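 further: 0% = growth of vehicle-only cultures of the same strain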; details: S. cerevisiae rad50 strain growth inhibition; at 50.0 µM; stronger effect = higher value
Procedure, shortened: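 Cells are treated with compound, grown, and their growth is then scored against vehicle-only cultures of the same repair-deficient yeast strain.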

[2] = NCI Yeast Anticancer Drug Screen. Data for the mec2-1 strain (AID 157); details: S. cerevisiae mec2-1 strain, at 50.0 µM, stronger effect = higher value
Procedure, shortened: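 Growth inhibition is read against vehicle-treated controls after compound exposure of the mec2-1 yeast strain, which is defective in DNA damage repair or cell cycle control.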

[3] = NCI Yeast Anticancer Drug Screen. Data for the sgs1 mgt1 strain (AID 161);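 further: 0% = growth of cultures given vehicle only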; details: S. cerevisiae sgs1 mgt1 strain, at 50.0 µM, stronger effect = higher value
Procedure, shortened: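 Yeast cells carrying a defined DNA-repair defect were exposed to test compounds. Growth inhibition was measured relative to vehicle-treated controls.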

[4] = NCI Yeast Anticancer Drug Screen. Data for the cln2 rad14 strain (AID 165);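 further: 0% = growth equal to vehicle treated cultures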; details: S. cerevisiae cln2 rad14 strain, at 50.0 µM, stronger effect = higher value
Procedure, shortened: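 Growth inhibition, relative to vehicle-treated controls, is the read-out. The test organism is a yeast strain with defined genetic alterations, cln2 rad14.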

[5] = NCI Yeast Anticancer Drug Screen. Data for the bub3 strain (AID 167); details: S. cerevisiae bub3 mutant strain, at 50.0 µM, stronger effect = higher value
Procedure, shortened: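 Part of a panel of yeast mutants defective in DNA damage repair or cell cycle regulation. Each strain is grown with compound, and inhibition is calculated relative to solvent-treated cultures.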

[6] = NCI Yeast Anticancer Drug Screen. Data for the mlh1 rad18 strain (AID 175); details: S. cerevisiae mlh1 rad18 strain growth inhibition; at 50.0 µM; stronger effect = higher value
Procedure, shortened: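 Cells of a genetically altered yeast strain, deficient in DNA damage repair, were treated with compound. Their growth was then compared with that of vehicle-treated cultures to give inhibition.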

Measured: growth inhibition

O=C(Nc1ccc(Br)cc1)c1ccccc1
inactive: [1] 14.4% | [2] 20.9% | [3] 0.35% | [4] -31.5% | [5] 0.8% | [6] 22.1%

O=C1NC(=O)/C(=C\c2cccc(Br)c2)N1
inactive: [1] -7.95% | [2] 4.15% | [3] -12.1% | [4] 6.8% | [5] 24.5% | [6] 8.85%

Nc1cc2c(cc1Br)-c1cc(Cl)c(Cl)cc1C2=O
inactive: [1] -5.75% | [2] -13.8% | [3] -7.15% | [4] -23.1% | [5] -2.1% | [6] -11.5%

CNCCSSCCN
inactive: [1] -10.2% | [2] -0.95% | [3] -6.3% | [4] -18.8% | [5] 2.6% | [6] 0.95%

O=C(Cn1ccccc1=O)c1ccc(F)cc1
inactive: [1] 9.65% | [2] -0.15% | [3] 0% | [4] -18.6% | [5] 1.7% | [6] -8.25%

Cc1ccc(C(=O)/C(C#N)=C/Nc2c(C)n(C)n(-c3ccccc3)c2=O)cc1
inactive: [1] 17% | [2] 23.6% | [3] 20.1% | [4] 12.8% | [5] 19.5% | [6] 26.5%

O=c1[nH]c(=O)n(C2OC(CO)C(O)C2O)cc1NN=NCc1ccccc1 (stereo unspecified)
inactive: [1] -10.1% | [2] -13.7% | [3] -11.2% | [4] 4.9% | [5] -4.5% | [6] -10.9%

Clc1ccc(CCc2ccncn2)c(Cl)c1
inactive: [1] 17.5% | [2] 16.1% | [3] 5.7% | [4] 17.7% | [5] 14.7% | [6] 51.6%

CC(=O)Nc1ccc(C2SCc3nc4ccccc4n32)cc1 (stereo unspecified)
inactive: [1] -21.5% | [2] -11.1% | [3] -32.5% | [4] -34.2% | [5] -24.9% | [6] -48.8%

CCn1c2ccccc2c2cc(N=Nc3cc(N)ccc3N(C)C)ccc21
inactive: [1] -3.35% | [2] -7.85% | [3] -9.1% | [4] -22.3% | [5] -5.05% | [6] -4.6%

CCCC(=O)OC(CCC1CCCO1)CCC1CCCO1 (stereo unspecified)
inactive: [1] 0.3% | [2] -14.9% | [3] 10.4% | [4] 23.9% | [5] -6.35% | [6] 19.6%

CC1CCC2CCCCC2/C1=N\NC(N)=O (stereo unspecified)
inactive: [1] -10.8% | [2] -3.9% | [3] 3.95% | [4] 2.35% | [5] 0.25% | [6] -16.7%

Cc1ccc(-c2c(C#N)c(-c3ccccc3)c(C#N)c(=O)n2NS(=O)(=O)c2ccc(C)cc2)cc1
inactive: [1] 3.65% | [2] 28.1% | [3] 17.1% | [4] 18.7% | [5] 18.2% | [6] 23.3%

Cc1cc(Cl)cc(C)c1O
inactive: [1] 39.8% | [2] -10.3% | [3] 6.15% | [4] 0.95% | [5] 14.9% | [6] 11.8%

CCOC(=O)C1=C(C)NC(C)=C(C(=O)OCC)C1c1c(C)noc1C
inactive: [1] 19.6% | [2] 18.6% | [3] 60.7% | [4] 19.3% | [5] 6.95% | [6] 61.4%

CCc1n[nH]c(=O)n1NC(=O)/C=C\C(=O)O
inactive: [1] -12.2% | [2] -16.1% | [3] -23.9% | [4] -17.7% | [5] -10.7% | [6] -25.5%

Cn1nnnc1CCO
inactive: [1] -9.45% | [2] 7.05% | [3] -13.4% | [4] -0.55% | [5] 2.9% | [6] -8.55%

Cc1ccc(NCC#N)cc1
inactive: [1] 27.1% | [2] 15.2% | [3] -1.1% | [4] -12.6% | [5] 15.4% | [6] 36.5%

O=C(O)c1cc(-c2ccc(-c3ccccc3)cc2)nc2cc3ccccc3cc12
inactive: [1] -15.7% | [2] -3.9% | [3] -2.15% | [4] -20.6% | [5] -54.9% | [6] 22%

O=c1cc(-c2cccc(OC(F)(F)F)c2)[nH]c2cc3c(cc12)OCO3
inactive: [1] -6.25% | [2] 2.75% | [3] -5.05% | [4] 13.8% | [5] 19.7% | [6] -24.2%

CC(Sc1ccccc1)C(CO)(CO)[N+](=O)[O-] (stereo unspecified)
inactive: [1] -15.1% | [2] 1.8% | [3] 28.4% | [4] 9.4% | [5] -14.6% | [6] 28.4%
